Shown are actives, neighbours in structure and some others; about 4% of the full set was active somewhere.
Rv3671c inh: inhibits the M. tuberculosis serine protease Rv3671c; 320,000 compounds, 0.048% hits; inhibition, % at 5.96 µM; P9WHR9; AID 2606; in the data active = inhibition above about 38%;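 note: extracellular domain of Rv3671c used as enzyme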
Mtb betalactam: beta-lactam sensitization of Mtb H37Rv | 330,000 compounds, 0.27% hits | inhibition, % at 25 µM | M. tuberculosis H37Rv growth with meropenem, percent inhibition | AID 434955; call rule not given here;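 note: growth measured after seven days incubation then overnight dye step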
UGM FP inh: blocks M. tuberculosis UGM enzyme; purified UGM, fluorescence polarization probe displacement; 320,000 compounds, 0.06% hits; inhibition, % at 10 µM; P9WIQ1; in the data active = inhibition above about 10%, passing the limit was not always enough
RecA splice inh: Mtb RecA intein splicing inhibition. P9WHJ3. cell-free RecA intein splicing, fluorescence. inhibition, % (no concentration beside the values). 290,000 compounds, 0.75% hits; in the data active = inhibition above about 30%
Target sequence (P9WHJ3 whole entry, looked up, canonical isoform): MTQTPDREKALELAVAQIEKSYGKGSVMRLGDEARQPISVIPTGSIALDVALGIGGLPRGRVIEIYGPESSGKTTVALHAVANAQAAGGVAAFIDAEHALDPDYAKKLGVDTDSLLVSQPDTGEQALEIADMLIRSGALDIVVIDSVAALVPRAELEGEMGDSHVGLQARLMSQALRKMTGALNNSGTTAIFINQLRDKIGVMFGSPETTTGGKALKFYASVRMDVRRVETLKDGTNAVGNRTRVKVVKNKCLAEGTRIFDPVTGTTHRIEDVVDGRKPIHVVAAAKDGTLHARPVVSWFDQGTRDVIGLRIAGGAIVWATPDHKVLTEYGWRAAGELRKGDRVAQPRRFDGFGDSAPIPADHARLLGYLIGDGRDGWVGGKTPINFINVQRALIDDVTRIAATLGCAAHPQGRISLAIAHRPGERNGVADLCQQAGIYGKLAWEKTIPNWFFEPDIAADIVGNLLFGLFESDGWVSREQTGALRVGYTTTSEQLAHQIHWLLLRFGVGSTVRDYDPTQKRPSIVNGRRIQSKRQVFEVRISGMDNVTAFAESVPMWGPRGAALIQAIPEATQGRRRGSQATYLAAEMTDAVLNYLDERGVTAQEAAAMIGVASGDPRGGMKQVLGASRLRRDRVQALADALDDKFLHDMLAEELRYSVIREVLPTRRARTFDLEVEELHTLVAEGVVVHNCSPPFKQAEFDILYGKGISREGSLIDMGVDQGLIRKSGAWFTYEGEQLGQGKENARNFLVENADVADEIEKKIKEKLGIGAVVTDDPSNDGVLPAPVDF
GDH-TPI counter: GDH-TPI coupled enzyme inhibition counter-screen; AID 588335; inhibition, % at 4.8 µM; 360,000 compounds, 1.2% hits; GDH-TPI coupled enzyme counterscreen, NADH absorbance; in the data active = inhibition above about 30%
Mtb FBA inh: inhibitors of M. tuberculosis fructose-bisphosphate aldolase | P9WQA3 | purified M. tuberculosis FBA, fluorescence read-out | inhibition, % at 1 µM | 360,000 compounds, 2.3% hits; in the data active = inhibition above about 27%
A number is an active result; . = inactive; / = no result shown; + = active, no number.

SMILES	Rv3671c inh	Mtb betalactam	UGM FP inh	RecA splice inh	GDH-TPI counter	Mtb FBA inh
CN1c2ccccc2C(=O)NC1c1ccc(Cl)cc1 (stereo not drawn)	.	.	.	.	.	.
CNc1cncc(-c2cccc(OC)c2F)n1	/	/	/	/	.	+
CN1CCN(C(=O)c2cc([N+](=O)[O-])ccc2Cl)CC1	.	.	.	.	.	.
Cc1cc(Sc2nnc(/N=C/N(C)C)s2)c2ccccc2n1	.	.	.	36	.	.
N#C/C(=C1/CCCCCN1)c1nc2ccccc2[nH]1	.	.	.	.	39	.
CC(C)C(=O)Nc1nc2cc3c(cc2s1)OCCO3	.	.	.	.	.	.
Cc1cc(C)c(NC(=S)N(CCCN2CCOCC2)Cc2cccnc2)c(C)c1	.	.	.	.	.	.
COc1cc2ccc(=O)oc2cc1OCC(O)C(C)(C)O (stereo not drawn)	.	.	.	.	.	138
CCNC(=O)C1CCCN(C(=O)Cc2ccc3ccccc3c2)CC1 (stereo not drawn)	/	/	/	/	.	.
C=CCNc1sc(C(=O)C2CC2)c(N)c1C#N	.	.	.	/	40	.
O=C(N/N=C/C(Cl)=C\c1ccccc1)c1ccco1	.	.	.	.	33	.
COc1cc(C(=O)Nc2ccc(-c3nc4cc(C)ccc4o3)c(O)c2)cc(OC)c1OC	.	.	.	.	34.3	.
Cc1cc(OCC(=O)N[C@H](C(=O)O)c2ccccc2)c2c3c(c(=O)oc2c1)CCC3	.	.	.	/	.	114
COc1ccc(CN(C)C(=O)Cn2cnc3c(NCc4ccccc4)ncnc32)cc1OC	/	/	/	/	.	.
COc1cccc(OC)c1C(=O)Nc1cccc(-n2cnnn2)c1	.	.	.	.	.	.
CCOCCCNC(=O)C(NC(=O)c1ccccc1O)c1ccc(Cl)cc1 (stereo not drawn)	.	.	.	.	.	51.8
N#Cc1cc2c(=O)n3ccccc3nc2n(-c2ccccc2Cl)c1=O	.	.	.	.	.	+
CC1=NN(c2ccccc2)C(=O)C1N=Nc1cccc(O)c1 (stereo not drawn)	.	.	.	.	.	.
O=C1NC(=O)C(=CC=Cc2ccccc2)S1	/	/	/	/	37.7	.
CCn1cc(/C=C(\NC(=O)c2ccc(OC)cc2)C(=O)NCCCn2ccnc2)c2ccccc21	/	/	/	/	37.2	.
CCCCc1cc(=O)oc2cc(C)cc(OCC(=O)O)c12	.	.	.	.	.	152
OCCN=Cc1c(O)[nH]c2ccccc12	.	.	.	.	.	.
CSc1cnc2c(=O)n(C)c(=O)[nH]c2n1	.	.	.	.	.	130
Cc1ccc(CN2C(=O)c3ccccc3NC2c2cc(Br)ccc2O)cc1 (stereo not drawn)	.	.	.	.	.	.
CC(C)/C=N/Nc1nc2c(c(=O)n(C)c(=O)n2C)n1C	.	.	.	.	.	.
SMILES	Rv3671c inh	Mtb betalactam	UGM FP inh	RecA splice inh	GDH-TPI counter	Mtb FBA inh
Cc1nn(-c2ccccc2)c(Cl)c1/C=C(/CC(=O)O)c1nc2ccccc2s1	/	/	/	/	.	.
Cc1cc(NCCN2CCCCC2)n2c(nc3ccccc32)c1C#N	/	/	/	.	/	/
Nc1nc(C(=O)N2CCOCC2)nn1C(=O)c1ccc(Cl)cc1	.	.	.	32	.	.
O=C(NCc1cccnc1)C12CC3CC(CC(Cl)(C3)C1)C2	.	.	.	.	.	.
CC1(NC(=O)CCNC(=O)c2ccc(C(C)(C)C)cc2)CCS(=O)(=O)C1 (stereo not drawn)	.	.	.	/	.	.
COCCNC(=S)N(CCCO)Cc1cc2cc3c(cc2[nH]c1=O)OCO3	/	/	/	/	.	.
O=C(c1ccoc1)N1CCN(c2cc(-c3ccco3)nc3cc(-c4ccccc4)nn23)CC1	/	/	/	/	.	112.8
COc1ccc2cc3cc(C(=O)NC(C)C)oc3nc2c1	.	.	.	.	31.5	+
CCCCSCc1nc2nc(Cl)c(Cl)nc2[nH]1	/	/	/	/	35	.
COc1ccc(C(=O)OCC(=O)NCC2CCCO2)cc1 (stereo not drawn)	.	.	.	.	.	.
O=c1[nH]nc(N/N=C/c2ccccc2OC(F)F)c(=O)[nH]1	.	.	.	.	42	.
O=C(Nc1ccc(S(=O)(=O)N2CCOCC2)cc1)c1cc(S(=O)(=O)N2CCOCC2)ccc1Cl	.	.	.	.	.	.
COc1ccc(/C(O)=C2/C(=O)C(=O)N(CCN3CCOCC3)C2c2cccnc2)cc1OC (stereo not drawn)	.	.	/	.	.	.
Cc1cc(C)n(C(C)Sc2ccccc2)n1 (stereo not drawn)	.	.	.	.	.	.
CCc1nnc(NS(=O)(=O)c2ccc(NC(=O)c3ccccc3)cc2)s1	.	.	.	.	.	.
Cc1ccccc1OCC(=O)N/N=C/c1sc(=O)n(Cc2cccc(C(=O)O)c2)c1Cl	.	.	.	.	.	.
CC(Oc1ccc2c(-c3ccccc3)cc(=O)oc2c1)C(=O)NCCCN1CCOCC1 (stereo not drawn)	.	.	.	.	.	.
O=C(NC1CC1)c1cc2c(s1)-c1ccccc1OC2	.	.	.	.	.	+
Cc1c(Cl)cccc1-c1ccc(/C=N/n2cnnc2)o1	.	.	.	.	33	.
O=C(O)c1cccc(-c2ccc(/C=N/n3cnnc3)o2)c1	.	.	.	.	35	.
CC(C)(C)c1ccc(OC(=O)Nc2ccc(O)c(C(=O)O)c2)cc1	.	.	.	.	.	80
Cc1ccc(OCC(=O)N/N=C\c2ccc(O)c([N+](=O)[O-])c2)c([N+](=O)[O-])c1	.	.	.	.	.	.
CC(=O)Nc1sc(N/N=C\c2ccc(O)cc2)nc1-c1cccs1	.	.	.	.	43.9	.
CCCCNC(=O)CSc1nc(CCC)nc2ccccc12	.	.	.	.	.	.
CCCOC(=O)COc1cc(C)cc2oc(=O)c3c(c12)CCC3	.	.	.	.	.	.
CCn1cc(/C=C(\NC(=O)c2ccc(C)cc2)C(=O)NCCCN2CCOCC2)c2ccccc21	/	/	/	.	41	.
COc1cccc(C(=O)NC(=S)Nc2ccc(N3CCCC3)cc2)c1	.	.	.	.	.	.

Compound activity: PubChem, several laboratories
